Measurements published in PubChem BioAssay.
Activity calls are given as the source filed them.

Key:
[1] = E. coli DRC41 culture turbidity changes, primary screen, E. coli filamentation inducer project, strain DRC41, OD650, 48 h (AID 1152);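 note: E. coli MC1000 strain DRC41 lacking acrAB efflux pump and sulA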; details: E. coli DRC41 (acrAB sulA), higher = more signal, called active from +8 up or from −8 down
[2] = small-molecule binders of probe aLefty1, primary screen, biochemical, small-molecule microarray, 635/667 nm fluorescence (AID 1153); details: higher = more signal;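 note: score merges spot fluorescence with signal-to-noise ratio from the scanned slide images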
[3] = PSAC antagonists in infected red cells, primary screen, cell-based, P. falciparum Indochina, OD700, 1 h (AID 1154); details: P. falciparum Indochina infected RBC osmotic lysis, higher = more signal, called active from +8 up or from −8 down
[4] = PSAC antagonists in infected red cells, primary screen, cell-based, P. falciparum Indochina, OD700, 2 h (AID 1155);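 note: lysis reports solute entry through the parasite surface anion channel PSAC; channel blockers reduce lysis of infected cells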; details: P. falciparum Indochina infected erythrocytes, osmotic lysis OD700; higher = more signal, called active from +8 up or from −8 down
[5] = osmotic lysis modulators in infected erythrocytes, primary screen, PSAC antagonist project, cell-based, P. falciparum Indochina, OD700, 3 h (AID 1156); details: higher = more signal, called active from +8 up or from −8 down
[6] = PSAC antagonists in infected red cells, primary screen, cell-based, P. falciparum Indochina, OD700, 18 h (AID 1157); details: P. falciparum Indochina infected erythrocytes, osmotic lysis OD700, 18 h; higher = more signal, called active from +8 up or from −8 down
[7] = modulators of S6 phosphorylation in cells, primary screen, cell-based, A549, cytoblot, luminescence, serum-stimulated (AID 1158); details: A549 phospho-S6 cytoblot, 5 h, higher = more signal;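 note: serum-stimulated A549 lung adenocarcinoma cells; signal is phosphorylated S6 detected by cytoblot immunostaining with HRP secondary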
[8] = biological target: NADPH oxidase 2 (Homo sapiens) (UniProt P04839); test: NOX2-dependent H2O2 signal modulators, primary screen, NOX inhibitor project, cell-based, HEK293-NOX2, PMA-stimulated, Amplex Red fluorescence (AID 1159); details: 45 min, higher = more signal, called active from +8 up or from −8 down; note: test concentration not given here
[9] = biological target: NADPH oxidase 4 (Homo sapiens) (UniProt Q9NPH5); test: NOX4-dependent H2O2 signal modulators, primary screen, NOX inhibitor project, cell-based, HEK293-NOX4, tetracycline-induced, Amplex Red fluorescence (AID 1160); details: 45 min, higher = more signal, called active from +8 up or from −8 down
[10] = biological target: NADPH oxidase 5 (Homo sapiens) (UniProt Q96PH1); test: NOX5-dependent H2O2 signal modulators, primary screen, NOX inhibitor project, cell-based, HEK293-NOX5, Amplex Red fluorescence (AID 1161); details: HEK293-NOX5, ionomycin, 45 min, higher = more signal
[11] = A549 cell viability effects, profiling panel, calcein-AM fluorescence, 48 h, basal (AID 1162); details: higher = more signal; note: test concentration not given here
[12] = adipocyte viability effects, profiling panel, cell-based, 3T3-L1 adipocytes, calcein-AM fluorescence, 48 h, basal (AID 1163); details: 3T3-L1 adipocytes viability, higher = more signal; note: test concentration not given here
[13] = HepG2 cell viability effects, profiling panel, calcein-AM fluorescence, 48 h, basal (AID 1164); details: higher = more signal; note: test concentration not given here
[14] = MM1S cell viability effects, profiling panel, calcein-AM fluorescence, 48 h, basal (AID 1165); details: higher = more signal;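 note: viability of MM1S multiple myeloma cells under basal unstimulated conditions; test concentration not given here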
[15] = basal RPMI8226 viability, no added stimulus, profiling panel, cell-based, calcein-AM fluorescence, 48 h, PK04 Diversity Set (AID 1166); details: RPMI8226 myeloma viability, higher = more signal;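 note: cells grown under basal conditions without added stimulus; test concentration not given here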
[16] = basal HepG2 mitochondrial membrane potential changes, profiling panel, cell-based, JC-1 fluorescence, 24 h, 100 nL compound (AID 1167); details: higher = more signal; note: test concentration not given here
[17] = basal 3T3-L1 adipocyte mitochondrial potential changes, profiling panel, cell-based, JC-1 fluorescence, 3T3-L1 adipocytes, 24 h, 100 nL compound (AID 1168); details: JC-1 mitochondrial fluorescence, higher = more signal, called active from +8 up or from −8 down; note: test concentration not given here
[18] = basal RPMI8226 mitochondrial membrane potential changes, profiling panel, cell-based, JC-1 fluorescence, 24 h, 100 nL compound (AID 1169); details: RPMI8226 myeloma, JC-1 mitochondrial potential fluorescence, higher = more signal; note: test concentration not given here
[19] = basal MM1S mitochondrial membrane potential changes, profiling panel, cell-based, JC-1 fluorescence, 24 h, 100 nL compound (AID 1170); details: higher = more signal; note: test concentration not given here
[20] = A549 lung cancer cell viability effects, profiling panel, resazurin fluorescence, 24 h, PK04 Diversity Set (AID 1171); details: higher = more signal, called active from +8 up or from −8 down; note: test concentration not given here

Sequence of NADPH oxidase 4 (Homo sapiens) (Q9NPH5 whole entry, looked up): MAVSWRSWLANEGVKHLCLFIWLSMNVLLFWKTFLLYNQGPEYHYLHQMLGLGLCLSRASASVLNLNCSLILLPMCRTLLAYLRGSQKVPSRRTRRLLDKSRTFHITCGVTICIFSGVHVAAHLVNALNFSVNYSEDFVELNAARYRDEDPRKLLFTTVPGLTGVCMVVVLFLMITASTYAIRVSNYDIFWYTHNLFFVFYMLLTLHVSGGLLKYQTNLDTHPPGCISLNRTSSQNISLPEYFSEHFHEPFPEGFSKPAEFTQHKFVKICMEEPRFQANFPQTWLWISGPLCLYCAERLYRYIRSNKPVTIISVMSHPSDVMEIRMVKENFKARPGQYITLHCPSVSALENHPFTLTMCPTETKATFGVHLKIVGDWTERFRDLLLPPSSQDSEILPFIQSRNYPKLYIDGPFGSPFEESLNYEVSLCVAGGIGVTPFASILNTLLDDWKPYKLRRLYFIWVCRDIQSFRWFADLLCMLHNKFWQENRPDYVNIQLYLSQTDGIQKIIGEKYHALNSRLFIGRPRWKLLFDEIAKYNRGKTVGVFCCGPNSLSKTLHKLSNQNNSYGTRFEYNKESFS
Sequence of NADPH oxidase 5 (Homo sapiens) (Q96PH1 whole entry, looked up): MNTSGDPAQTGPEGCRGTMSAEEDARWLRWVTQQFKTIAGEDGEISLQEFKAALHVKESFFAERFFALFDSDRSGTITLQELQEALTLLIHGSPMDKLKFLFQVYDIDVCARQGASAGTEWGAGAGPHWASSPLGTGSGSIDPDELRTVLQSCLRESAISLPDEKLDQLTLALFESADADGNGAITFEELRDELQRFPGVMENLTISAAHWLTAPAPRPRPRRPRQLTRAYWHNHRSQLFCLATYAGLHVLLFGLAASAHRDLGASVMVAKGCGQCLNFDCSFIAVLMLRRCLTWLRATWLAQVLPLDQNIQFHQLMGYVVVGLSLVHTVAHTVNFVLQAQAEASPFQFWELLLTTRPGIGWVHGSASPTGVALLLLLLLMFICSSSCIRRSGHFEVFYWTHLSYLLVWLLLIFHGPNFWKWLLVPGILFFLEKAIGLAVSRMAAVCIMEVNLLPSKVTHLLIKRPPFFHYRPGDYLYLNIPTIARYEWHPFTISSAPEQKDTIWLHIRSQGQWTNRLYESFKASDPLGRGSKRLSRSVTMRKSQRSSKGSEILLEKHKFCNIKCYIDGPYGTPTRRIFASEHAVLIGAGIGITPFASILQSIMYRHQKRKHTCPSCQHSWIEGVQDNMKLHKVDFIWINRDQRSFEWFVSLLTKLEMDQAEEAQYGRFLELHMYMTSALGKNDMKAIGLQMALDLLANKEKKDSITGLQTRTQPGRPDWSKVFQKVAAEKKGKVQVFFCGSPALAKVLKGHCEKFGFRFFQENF
Sequence of NADPH oxidase 2 (Homo sapiens) (P04839 whole entry, looked up): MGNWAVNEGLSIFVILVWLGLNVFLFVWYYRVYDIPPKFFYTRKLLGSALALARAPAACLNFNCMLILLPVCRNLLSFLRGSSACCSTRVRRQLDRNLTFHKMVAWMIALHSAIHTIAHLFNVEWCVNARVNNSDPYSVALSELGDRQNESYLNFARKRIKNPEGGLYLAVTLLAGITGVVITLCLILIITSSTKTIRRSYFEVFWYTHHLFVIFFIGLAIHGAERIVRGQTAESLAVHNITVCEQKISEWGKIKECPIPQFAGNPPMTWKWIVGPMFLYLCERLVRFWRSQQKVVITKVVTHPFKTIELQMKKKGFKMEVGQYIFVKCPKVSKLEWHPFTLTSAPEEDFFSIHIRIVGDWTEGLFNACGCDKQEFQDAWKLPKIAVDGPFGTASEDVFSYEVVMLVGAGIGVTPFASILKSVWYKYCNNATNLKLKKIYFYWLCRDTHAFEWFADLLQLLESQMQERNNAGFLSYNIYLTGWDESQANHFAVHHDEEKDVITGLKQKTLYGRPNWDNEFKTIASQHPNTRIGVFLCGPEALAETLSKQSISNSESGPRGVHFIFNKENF

Compound	z-score [1]	composite z-score [2]	z-score [3]	z-score [4]	z-score [5]	z-score [6]	z-score [7]	z-score [8]	z-score [9]	z-score [10]	z-score [11]	z-score [12]	z-score [13]	z-score [14]	z-score [15]	z-score [16]	z-score [17]	z-score [18]	z-score [19]	z-score [20]
COCCOC(=O)N1C(=O)[C@@]2(c3cc(C#CCC(C(=O)OC)C(=O)OC)ccc31)[C@H](c1ccc(O)cc1)N1[C@H](c3ccccc3)[C@H](c3ccccc3)OC(=O)[C@H]1[C@@H]2C(=O)N1CCc2cc(OC)c(OC)cc2C1	0.904 (inactive)	-0.149	0.442 (inactive)	0.0876 (inactive)	0.328 (inactive)	0.394 (inactive)	0.161	1.94 (inactive)	0.336 (inactive)	1.23	0.393	0.632	0.806	-0.243	-3.34	0.763	-0.291 (inactive)	-1.15	0.22	0.742 (inactive)
C=C1C(=O)C=C2CN(C(=O)c3ccccc3)[C@@](Cc3ccc(F)cc3)(C(=O)OC)[C@@H]12	-2.05 (inactive)	0.676	-0.0775 (inactive)	-1.39 (inactive)	-1.69 (inactive)	-1.83 (inactive)	-1.06	-3.94 (inactive)	-4.76 (inactive)	-3.73	-3.89	-1.94	-5.62	-3.36	-4.73	-3.92	3.42 (inactive)	-0.764	-2.82	-7 (inactive)
C=CCNC(=O)[C@@H]1[C@H]2C(=O)O[C@H](c3ccccc3)[C@H](c3ccccc3)N2[C@H](c2ccc(OCCO)cc2)[C@@]12C(=O)Nc1ccc(C#CC3=CCCCC3)cc12	-0.874 (inactive)	-0.21	2.81 (inactive)	1.98 (inactive)	-0.306 (inactive)	1.87 (inactive)	-0.474	1.38 (inactive)	-0.894 (inactive)	1.56	-1.25	0.73	-1.18	-2.12	-2.66	-1.11	-0.194 (inactive)	-1.19	-1.24	-1.49 (inactive)
C=C(CC1([C@@H](NP(=O)(c2ccccc2)c2ccccc2)[C@H]2C[C@@H]2CCCC)CC1)c1cccc(OC)c1	-1.57 (inactive)	0.494	2.33 (inactive)	0.451 (inactive)	1.36 (inactive)	0.935 (inactive)	-0.254	-0.914 (inactive)	-1.36 (inactive)	-2.78	-1.61	-0.803	-0.96	-3.47	-4.72	-1.28	-0.532 (inactive)	-0.799	-0.366	6.21 (inactive)
C=C(CCCC)C(=O)CC[C@H](OC(=O)c1ccccc1-c1ccccc1C(=O)O)c1cccc(OCCO)c1	-0.497 (inactive)	-0.147	8.46 (active)	1.77 (inactive)	1.97 (inactive)	0.478 (inactive)	-0.363	0.976 (inactive)	-0.462 (inactive)	-1.74	-0.186	0.415	-0.73	-3.37	-2.88	-0.789	0.379 (inactive)	-0.451	-0.507	-0.611 (inactive)
C=C(C(=O)CC[C@@H](OC(=O)c1ccccc1-c1ccccc1C(=O)O)c1cccc(OCCO)c1)C(C)C	0.272 (inactive)	0.262	4.83 (inactive)	0.407 (inactive)	0.51 (inactive)	0.233 (inactive)	-0.205	3.11 (inactive)	1.06 (inactive)	-0.442	0.811	0.647	-0.474	-0.305	-0.637	-1.12	1.01 (inactive)	-0.143	0.0602	1.33 (inactive)
COCCOC(=O)N1C(=O)[C@@]2(c3cc(C#CCNC(N)=O)ccc31)[C@H](C(=O)Nc1nc3ccccc3s1)[C@H]1C(=O)O[C@H](c3ccccc3)[C@H](c3ccccc3)N1[C@@H]2c1ccc(O)cc1	-0.614 (inactive)	0.317	1.1 (inactive)	0.476 (inactive)	-0.385 (inactive)	1.05 (inactive)	0.637	0.95 (inactive)	-1.12 (inactive)	0.142	-0.277	-0.133	-0.287	-1.19	0.258	-3.96	-2.98 (inactive)	-0.776	-1.14	0.14 (inactive)
[N-]=[N+]=Nc1ccccc1C[C@]1(C(=O)N2CCCCC2)N=C(c2ccc(OCCCO)cc2)O[C@H]1c1ccccc1	0.699 (inactive)	0.179	18 (active)	4.52 (inactive)	3.48 (inactive)	1.87 (inactive)	-0.0985	-1.76 (inactive)	-0.593 (inactive)	-1.68	-0.786	0.0946	0.014	-3.29	-4.3	0.839	0.231 (inactive)	-1.2	-2.15	-0.676 (inactive)
CN(C)C(=O)[C@]1(CCS(=O)(=O)c2ccccc2)N=C(c2ccc(OCCCO)cc2)O[C@@H]1c1ccccc1CN=[N+]=[N-]	0.0558 (inactive)	0.342	25.5 (active)	14.6 (active)	1.47 (inactive)	1.57 (inactive)	0.131	-0.163 (inactive)	2.09 (inactive)	-0.658	-0.306	-0.0349	0.589	-1.29	0.382	-0.12	-0.197 (inactive)	0.0522	-0.776	1.09 (inactive)
C=CCNC(=O)[C@H]1[C@@H]2C(=O)O[C@@H](c3ccccc3)[C@@H](c3ccccc3)N2[C@@H](c2ccc(OCCO)cc2)[C@]12C(=O)N(C(=O)OCCOC)c1ccc(C#CCC(C(=O)OC)C(=O)OC)cc12	-0.335 (inactive)	0.123	4.28 (inactive)	1.28 (inactive)	0.743 (inactive)	0.656 (inactive)	-0.116	1.64 (inactive)	0.791 (inactive)	0.621	1.32	0.0681	0.811	0.495	-0.749	-0.517	0.566 (inactive)	-0.82	-1.58	-0.0048 (inactive)
COc1ccc(CCNC(=O)[C@@]2(C)c3ccccc3C(=O)N(Cc3ccc(OC(F)(F)F)cc3)[C@H]2c2ccc(CO)cc2)cc1	-0.933 (inactive)	-0.588	7.22 (inactive)	1.67 (inactive)	1.79 (inactive)	1.16 (inactive)	0.029	-0.61 (inactive)	-0.547 (inactive)	-1.23	0.109	0.965	-0.0665	-2.23	-2.3	2.56	0.434 (inactive)	-0.114	0.0946	2.43 (inactive)
[N-]=[N+]=NCc1ccccc1[C@H]1OC(c2ccc(OCCCO)cc2)=N[C@@]1(CCS(=O)(=O)c1ccccc1)C(=O)NCCN1CCOCC1	-0.265 (inactive)	0.877	27.1 (active)	13.2 (active)	1.38 (inactive)	1.99 (inactive)	-0.124	0.636 (inactive)	1.33 (inactive)	1.65	1.69	-0.328	1.14	-1.03	0.511	0.418	-0.221 (inactive)	-0.556	-0.801	0.0651 (inactive)
COc1ccc([Si](C)(C)[C@H]2[C@H](CC(=O)N(CCO)Cc3ccccc3)O[C@@]3(C(=O)N(Cc4ccc(N5C(=O)c6cccc7cccc5c67)cc4)c4ccccc43)[C@@H]2C)cc1	-0.263 (inactive)	0.542	15.2 (active)	3.52 (inactive)	1.24 (inactive)	1.48 (inactive)	0.294	1.52 (inactive)	0.695 (inactive)	2.88	-1.12	1.59	-0.899	-0.998	-3.8	0.488	-0.381 (inactive)	-1.05	-0.091	-2.22 (inactive)
COC(=O)[C@@]1(Cc2ccc(F)cc2)[C@H]2c3cc(C(=O)N(C)C)n(CCF)c3C[C@H]2CN1C(=O)c1ccccc1	1.28 (inactive)	-0.012	2.02 (inactive)	-0.771 (inactive)	-1.04 (inactive)	-1.29 (inactive)	0.456	0.532 (inactive)	0.864 (inactive)	-3.46	-0.063	-0.138	0.121	0.066	0.266	-0.0126	0.696 (inactive)	-0.37	0.328	-0.957 (inactive)
COc1cccc(C)c1NC(=O)O[C@H]1[C@H](OC(=O)Nc2ccccc2-c2ccccc2)[C@@H](OC(=O)Nc2ccccc2-c2ccccc2)[C@@H](OC)O[C@@H]1CO	-1.33 (inactive)	0.406	2.54 (inactive)	1.13 (inactive)	-0.857 (inactive)	0.937 (inactive)	-0.338	-3.62 (inactive)	-1.2 (inactive)	-1.72	-2.87	0.458	-3.51	-3.08	-3.27	1.98	1.62 (inactive)	-0.928	-1.41	-4.57 (inactive)
CC1CC/C=C\[C@H]2OC34C=CCN(C(C)C)C(=O)[C@H]3N(C(C)CO)C(=O)[C@@H]4C2C(=O)O1 (stereo not given in full)	1.9 (inactive)	0.0043	1.07 (inactive)	0.217 (inactive)	1.06 (inactive)	0.184 (inactive)	1.65	0.273 (inactive)	-0.381 (inactive)	1.45	-0.784	0.534	0.517	-0.245	0.819	0.674	0.164 (inactive)	0.851	-0.869	0.574 (inactive)
O=C1C[C@@](C(=O)NCC(F)(F)F)(c2ccc([N+](=O)[O-])cc2)[C@@H](c2ccc(CO)cc2I)N1CC12CC3CC(CC(C3)C1)C2	0.662 (inactive)	0.383	22.4 (active)	5.06 (inactive)	-0.0836 (inactive)	0.69 (inactive)	2.26	1 (inactive)	-0.564 (inactive)	0.733	-2.05	0.463	-5.2	-3.84	-4.03	-0.436	2.16 (inactive)	-0.9	-2.17	-3.86 (inactive)
C=CC[C@]1(C(N)=O)N=C(c2ccc(OCCCO)cc2)O[C@H]1c1ccccc1N=[N+]=[N-]	2.21 (inactive)	0.408	33.4 (active)	30.8 (active)	2.17 (inactive)	9.7 (active)	-0.0547	-1.77 (inactive)	0.627 (inactive)	0.189	0.772	0.46	1.49	-1.04	0.656	0.462	0.903 (inactive)	-0.514	-0.747	-0.752 (inactive)
